PubChem BioAssay AID900 (National Center for Advancing Translational Sciences (NCATS), 2007)
Where “and” joins values, the source holds several entries; their conditions need not be identical. Identical values can stand only once. The whole screen tested about 75,000 compounds, of which about 20 (0.03%) were called active. About 1% were inconclusive and are not listed. Calls come from the whole dose curve; as a rule, active = well fitted inhibition curve with a large enough effect; inconclusive = small, poorly fitted or top-dose-only effect; inactive = flat fitted curve, though single readings scatter. The list is a sample of the results. Square brackets hold non-standard residues; d marks the D form. Side chains are listed from the residue outwards. Peptide text beside a SMILES is read from it. * marks the point of attachment. X1 = CCC(C)C(N)C1=NC(C(=O)*)CS1; Orn = NCCC[CH](N)C(=O)O

molecular target: Caspase-1 (Homo sapiens) (UniProt P29466); test: qHTS Assay for Allosteric/Competitive Inhibitors of Caspase-1; settings: Caspase-1 enzyme, Ac-WEHD-AFC fluorogenic rate; series mostly up to 57.5 µM;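 note: plate controls were vehicle for no effect and no substrate for full effect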
Text: NIH Molecular Libraries Screening Centers Network [MLSCN]
NIH Chemical Genomics Center [NCGC]
PI Name: Dr. James Wells,
Dr. Enrique Perez-Paya, Dr.Janice Williams, Dr. Dennis Wolan, a person
The caspases (Cysteine Aspartyl Protease) comprise a related family of 14 dimeric proteases that are critical mediators of apoptosis (programmed cell death) and inflammation. The caspases represent an important class of drug targets for stroke, ischemia, cancer and inflammatory diseases. […] One goal of this project was to identify compounds that act as allosteric inhibitors via stabilizing the procaspase form of the enzyme. Previous work in Well's laboratory has shown that such allosteric inhibitors can be identified and these act by binding at the dimer interface of enzyme (Hardy, Lam et al., 2004).
The biochemical assay was configured using purified caspase 1 at a high enzyme concentration to promote formation of the homodimers and thus facilitate the identification of allosteric inhibitors. The overall goal was to identify reversible inhibitors with better drug-like properties than the currently available set of aspartyl-containing peptidomimetics that covalently bind the active site. Caspase 1 was assayed using the profluorescent substrate Ac-WEHD-AFC. After initiation of the assay with substrate the plates were rapidly read using an automated robotic system (Kalypsys, Inc.) to maintain consistent timing. A kinetic mode of detection was used where the initial rate was collected (estimated final product formation was ~10%). Compounds were screened as a concentration-titration series that ranged from 57 uM to 0.7 nM. Below is the protocol used for caspase 1.
NCGC Assay Protocol Summary:
Caspase 1 was prepared in buffer (50 mM HEPES pH 7.5, 50 mM KCl, 200 mM NaCl, 10 mM DTT, 0.1% CHAPS) at a concentration of 66.6 nM and 3 uL was dispensed to all wells using black solid Kalypsys 1536-well plates. 20 nL of DMSO containing compounds was added using a pin-tool (Kalypsys Inc.) to columns 5-48. Then 20 nL of DMSO solution from a control plate was added to columns 1-4. Controls were: Column 1, 16 point titration with each concentration in duplicate (1:1 dilutions in DMSO; final starting concentration was 57 uM) of the caspase 1 inhibitor Ac-WEHD-CHO (Alexis Biochemicals); Column 2, a 16 point titration with each concentration in duplicate of the free AFC fluorophore prepared in DMSO (Alexis Biochemicals), final starting was 40 uM; Column 3 neutral (DMSO only) control; Column 4: DMSO alone, to serve as a negative control (no substrate was added). Then 1 uL of 20 uM the substrate Ac-WEHD-AFC (Alexis Biochemicals) prepared in the same buffer was dispensed to all wells except columns 2 and 4 and the plates were immediately transferred (< 1 min) to the Viewlux. The plates were then exposed using 405 nm excitation/520 nm emission filters for 4 sec and read at 20 sec intervals for 3 min. Final enzyme concentration was 50 nM and the final substrate concentration was 5 uM.
Concentration-response curves were fitted to the data calculated from slope of the linear regression of fluorescent intensity versus time (the rate). The concentration-effect curves were then classified based on curve quality (r2), response magnitude and degree of measured activity. […] Inconclusive compounds had appreciable concentration-dependent effects on both the measured rate and the interpolated basal fluorescence intensity at the start of the reaction but where the basal fluorescent intensity was marginal (e.g. < 10-fold). Inconclusive compounds also encompass highly fluorescent compounds (>100-fold increases in fluorescent intensities values relative to controls) where artificial concentration-dependent decreases in the rate occurred at high compound concentrations due to fluorescent interferences.
Keywords: Caspase 1, proteases, profluorescent, MLSMR, MLSCN, NIH Roadmap, qHTS, NCGC

Activity change, negative = inhibition, inactive:
COC(=O)[C@@H]1CC[C@H](C)[C@@H](c2ccc(C)cc2)N1C(=O)c1ccc(/C=N\O[C@@H](C)c2cn([C@H](CO)Cc3ccccc3)nn2)cc1 -0.293% [at 11.5 µM] and 3.03% [at 11.5 µM], CO[C@H]1COC(=O)[C@@H](OCc2ccccc2)/C=C\[C@H](C)[C@@H](OC)COC(=O)[C@H](OCc2ccccc2)/C=C\[C@@H]1C -1.1% [at 11.5 µM], CCOC(=O)N1CCN(C(=O)c2cn(C)c3ccc(S(=O)(=O)N4CCCC4)cc3c2=O)CC1, COC(=O)[C@@H]1C[C@@]2(O)[C@@H](O)[C@@H](O)[C@@H](O)C[C@H]2N1Cc1ccc(C)s1, C/C(Cl)=C\Cn1c(Nc2cccc(C)c2)nc2c1c(=O)n(C)c(=O)n2C, CC(C)[C@H]1CC[C@@H](C)C[C@H]1O, CCC(=O)Nc1nc(OC)cc(OC)n1, Nc1nc2c(nc(Cl)n2C2OC(CO)C(O)C2O)c(=O)[nH]1 (centres undefined), CC(=O)OCC(=O)[C@@]1(O)CCC2C3CCC4=CC(=O)CC[C@@]4(C)[C@]3(F)C(O)C[C@]21C (some centres undefined), O=c1c(O)c(-c2ccc(O)cc2)oc2ccccc12, C=CCn1c(SCc2cc(C(=O)OC)c(C)o2)nnc1-c1ccncc1, C[C@@H](c1ccccc1)N1C(=O)[C@H]2[C@H]3[C@H](O)[C@H](O)C/C(=N/OC[C@@H](O)COCc4ccco4)[C@@H]3CC[C@@H]2C1=O -0.613% [at 11.5 µM], CCCCCCCCCCCCCCCC(=O)OC/C=C(C)/C=C/C=C(C)/C=C/C1=C(C)CCCC1(C)C, Cn1c(N)c(C(=O)COC(=O)c2cc(C(F)(F)F)nc3c(C(F)(F)F)cccc23)c(=O)n(C)c1=O, COc1cccc([C@H](O)Cn2cc(-c3ccc(CON=C(C)C)cc3)nn2)c1 -1.21% [at 11.5 µM], CC1(C)OC2CC3C4CCC5=CC(=O)CCC5(C)C4(F)C(O)CC3(C)[C@]2(C(=O)CCl)O1 (some centres undefined), CC(C)c1ccc(OCC(O)Cn2cnc3ccccc32)cc1 (centres undefined), CCC(C)C(N)C1=NC(C(=O)NC(CC(C)C)C(=O)NC(CCC(=O)O)C(=O)NC(C(=O)NCCCCC2NC(=O)C(CC(N)=O)NC(=O)C(CC(=O)O)NC(=O)C(Cc3cnc[nH]3)NC(=O)C(Cc3ccccc3)NC(=O)C(C(C)CC)NC(=O)C(CCCN)NC2=O)C(C)CC)CS1 (stereo not drawn) (cyclo(DNK([Ile-Glu-Leu-X1])[Orn]IFH); configuration not given here), COC(=O)[C@@H]1C[C@@]2(O)[C@H](O)[C@H](O)[C@H](O)C[C@H]2N1CC1CCCCC1, CCCN1[C@H](C(=O)OC)C[C@@]2(O)[C@@H](O)[C@@H](O)[C@@H](O)C[C@@H]12, CCOC(=O)N/N=C1/C[C@@H](O)[C@@H](O)[C@@H]2[C@@H]3C(=O)N(CC)C(=O)[C@H]3CC[C@H]12 0.333% [at 11.5 µM], CSc1nnc2c(n1)OC(c1ccsc1)N(C(C)=O)c1ccccc1-2 (centres undefined), COc1ccc(COC(=O)N/N=C2/C[C@@H](O)[C@@H](O)[C@@H]3[C@@H]4C(=O)N([C@@H](C)c5ccccc5)C(=O)[C@H]4CC[C@@H]23)cc1 -3.18% [at 11.5 µM], C/C=C(/C)C(=O)OC1Cc2c(ccc3ccc(=O)oc23)OC1(C)C (centres undefined)
